Data taken from the supplement of paper PMC6555819.

How the values were obtained:
Assay in all cases: PBM binding z-score (relative to random genomic background probes); higher = stronger binding; sequences stand for … in GC…GCGATTGACAGCGTAGAATGAAGG
[1] = tested on: FXR:RXRa (NR concentration 270 nM, RXRa partner concentration 90 nM)
Method in brief: (§1)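 Ligand-free nuclear receptor dimers were bound for 1 h to custom Agilent 4×180K protein-binding microarrays. Detection used antibodies against each partner (one per run). Binding z-scores rest on regression-normalized fluorescence, with random background probes as the reference.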

[2] = tested on: LXRa:RXRa (NR concentration 270 nM, RXRa partner concentration 90 nM)
Method in brief: as §1

[3] = tested on: LXRa homodimer (NR concentration 270 nM)
Method in brief: as §1

[4] = tested on: LXRb:RXRa (NR concentration 270 nM, RXRa partner concentration 90 nM)
Method in brief: as §1

[5] = tested on: LXRb homodimer (NR concentration 270 nM)
Method in brief: as §1

[6] = tested on: PPARa:RXRa (NR concentration 270 nM, RXRa partner concentration 90 nM)
Method in brief: as §1

[7] = tested on: PPARg:RXRa (NR concentration 180 nM, RXRa partner concentration 90 nM)
Method in brief: as §1

[8] = tested on: PPARg:RXRa 270nM:90nM, anti-RXR (NR concentration 270 nM, RXRa partner concentration 90 nM)
Method in brief: as §1

[9] = tested on: PPARg:RXRa 30nM:10nM, anti-RXR (NR concentration 30 nM, RXRa partner concentration 10 nM)
Method in brief: as §1

[10] = tested on: PPARg:RXRa 90nM:30nM, anti-RXR (NR concentration 90 nM, RXRa partner concentration 30 nM)
Method in brief: as §1

[11] = tested on: PPARg:RXRa DBDmut IVT, anti-RXR (DBD mutation: RXRa K156A/R161A, NR concentration 270 nM, RXRa partner concentration 90 nM)
Method in brief: as §1

[12] = tested on: PPARg:RXRa IVT, anti-PPARg (NR concentration 270 nM, RXRa partner concentration 90 nM)
Method in brief: as §1

[13] = tested on: PPARg DBDmut:RXRa IVT, anti-PPARg (DBD mutation: PPARg1 K132A/R137A, NR concentration 270 nM, RXRa partner concentration 90 nM)
Method in brief: as §1

[14] = tested on: PPARg DBDmut IVT, anti-PPARg (DBD mutation: PPARg1 K132A/R137A, NR concentration 270 nM)
Method in brief: as §1

[15] = tested on: PPARg homodimer (NR concentration 180 nM)
Method in brief: as §1

[16] = tested on: PXR:RXRa (NR concentration 270 nM, RXRa partner concentration 90 nM)
Method in brief: as §1

[17] = tested on: PXR homodimer (NR concentration 270 nM)
Method in brief: as §1

[18] = tested on: RARa:RXR (NR concentration 270 nM, RXRa partner concentration 90 nM)
Method in brief: as §1

[19] = tested on: RARa homodimer (NR concentration 270 nM)
Method in brief: as §1

[20] = tested on: RARb:RXRa (NR concentration 270 nM, RXRa partner concentration 90 nM)
Method in brief: as §1

Sequence | PBM binding z-score [1] | PBM binding z-score [2] | PBM binding z-score [3] | PBM binding z-score [4] | PBM binding z-score [5] | PBM binding z-score [6] | PBM binding z-score [7] | PBM binding z-score [8] | PBM binding z-score [9] | PBM binding z-score [10] | PBM binding z-score [11] | PBM binding z-score [12] | PBM binding z-score [13] | PBM binding z-score [14] | PBM binding z-score [15] | PBM binding z-score [16] | PBM binding z-score [17] | PBM binding z-score [18] | PBM binding z-score [19] | PBM binding z-score [20]
TCTCGGAGGACACGAAGCTCAGAGCTTTCCAGAG | 0.39 | -0.167 | -0.771 | -0.53 | -1.25 | -0.0868 | -0.122 | 0.617 | 1.74 | 1.27 | 1.41 | -0.21 | -1.23 | -1.14 | -0.926 | -0.254 | -0.712 | -0.204 | -0.988 | 1.24
TGAATGAGGTTAAAGATTAGGGAACGTGGCGTCG | 2.45 | 2.05 | -0.0169 | 1.38 | 0.449 | 3.74 | 3.78 | 4.94 | 2.32 | 4.36 | 2 | 2.99 | 1.53 | 0.276 | 0.705 | 1.33 | 0.337 | 1.98 | 0.424 | 1.97
AGTCAAAGTTCACTAGGTCACGTAAGATTCAGCT | 6.19 | 6.11 | 5.68 | 4.32 | 1.45 | 6.04 | 9.33 | 7.67 | 4.81 | 7.31 | 5.56 | 6.73 | 1.41 | 1.03 | 4.02 | 5.52 | 3.91 | 5.75 | 1.46 | 5.27
GCGACTGGGGCAAAGCAGATTACCATAAGGTTGG | -0.443 | -0.606 | -0.499 | -0.352 | -0.97 | 0.454 | 1.36 | 0.951 | 0.202 | 0.481 | 4.66 | 3.29 | -0.663 | -0.34 | -0.207 | -0.451 | -0.273 | -0.203 | -0.607 | 0.381
GCTACTGGGGCAAAGCAGGTTACCATAAGGTTGG | 0.552 | 0.174 | -0.316 | 0.4 | -0.276 | 2.24 | 2.37 | 2.63 | 0.398 | 1.52 | 6.4 | 5.54 | 0.032 | -0.0829 | 0.182 | 0.319 | -0.456 | 0.495 | -0.534 | 1.12
TCTTGTAGATCAGCACGTTAAGAAAGCTGGCCAA | 0.121 | 0.0301 | -0.232 | -0.0159 | -0.411 | 0.18 | -0.291 | 0.766 | 2.47 | 1.43 | 1.32 | -0.181 | -0.456 | -0.271 | -0.311 | 0.0608 | 0.0555 | 0.441 | 0.0158 | -0.204
ATCGAAAGGTCGAGGAGAGTATAGAGAAAGGGAA | 4.17 | 3.26 | 0.202 | 2.47 | 0.669 | 4.24 | 2.57 | 2.92 | 1.38 | 2.09 | 0.194 | 1.22 | 1.53 | 0.209 | 1.53 | 2.33 | 0.36 | 2.76 | 0.436 | 3.9
GTACCAAGGTGAATAGGTCGTTAATGAGTAGGCG | 0.719 | 0.484 | -0.0766 | 0.302 | -0.312 | 2.18 | 1.38 | 1.71 | 0.588 | 1.07 | 1.75 | 2.66 | 0.399 | 0.346 | 1.46 | 0.664 | 0.393 | 1.44 | 0.00305 | 1.91
TGAATGAGGTTATAAGATCATGGAACGTTGCAAA | 1.6 | 1.52 | -0.175 | 1.37 | 0.0257 | 3.04 | 1.65 | 2.41 | 1.02 | 1.78 | 1.37 | 2 | 1.44 | 0.209 | -0.119 | 1.1 | -0.359 | 1.96 | -0.439 | 1.13
AGAATGAGGTTATTAAAATCAGGGAATTGCGGTC | 1.11 | 1.04 | 0.0738 | 1.21 | 0.192 | 2.3 | 1.02 | 1.43 | 0.509 | 0.902 | 3.19 | 2.38 | 0.973 | 0.541 | 0.649 | 1.13 | 0.34 | 1.44 | 0.843 | 1.25
ACTAGTTGGTCAGCTGAGCTCACACACAATTCGG | -0.29 | -0.363 | -0.563 | -0.541 | -0.142 | -0.497 | 0.575 | -0.784 | -0.476 | -0.673 | 0.771 | 0.632 | 0.319 | 0.574 | -0.1 | -0.455 | -0.49 | -0.357 | -0.333 | 0.363
TCATATAGGTAAAAGGAGAAAGTCGGTGTGGTAA | 1.15 | 0.966 | -0.0649 | 0.573 | -0.239 | 2.06 | 2.92 | 4.79 | 4.87 | 5.01 | 4.08 | 2.11 | 0.507 | 0.375 | 0.959 | 0.415 | 0.686 | 0.571 | 1.29 | 0.195
TCTTGTAGAGCAAAGGTTAAGAAAGCCGAAGCCT | 0.884 | 1.23 | -0.186 | 1.4 | -0.852 | 4.91 | 8.91 | 8.58 | 8.43 | 8.68 | 2.94 | 4.15 | 0.281 | -0.0845 | 0.283 | 1.49 | -0.688 | 2.16 | -0.59 | 1.62
TCGAGTAGGTTAGTCGGGGCCTTCAGCCAACATA | -0.352 | -0.131 | -0.672 | 0.0154 | -1.21 | 0.259 | -0.8 | 0.291 | 0.448 | 0.62 | 1.83 | 1.08 | -1.4 | -0.48 | -0.555 | -0.49 | -0.597 | -0.0225 | -1.38 | 0.0952
